USP17 block = blocks human USP17 ubiquitin-rhodamine cleavage. AID 1645855. inhibition, % at 50 µM. 47,000 tested, 6.5% active. purified USP17, Ub-rhodamine cleavage fluorescence, 3 h. A8MUK1
Target sequence (A8MUK1 whole entry, looked up): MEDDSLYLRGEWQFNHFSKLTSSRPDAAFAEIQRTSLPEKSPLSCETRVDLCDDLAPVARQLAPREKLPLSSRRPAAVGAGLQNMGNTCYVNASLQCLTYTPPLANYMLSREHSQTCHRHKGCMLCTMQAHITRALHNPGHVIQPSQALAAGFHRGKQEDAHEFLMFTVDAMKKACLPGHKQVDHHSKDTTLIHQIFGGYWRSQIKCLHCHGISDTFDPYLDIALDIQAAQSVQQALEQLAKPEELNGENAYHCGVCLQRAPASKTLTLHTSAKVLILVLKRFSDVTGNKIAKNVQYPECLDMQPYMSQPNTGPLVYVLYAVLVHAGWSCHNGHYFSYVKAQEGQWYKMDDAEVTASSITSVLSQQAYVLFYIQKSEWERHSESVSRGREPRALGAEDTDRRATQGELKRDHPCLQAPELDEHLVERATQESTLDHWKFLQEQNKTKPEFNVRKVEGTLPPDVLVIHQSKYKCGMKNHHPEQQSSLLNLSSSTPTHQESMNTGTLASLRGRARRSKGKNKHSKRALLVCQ
USP30 inh = inhibitors of human USP30 deubiquitinase | Q70CQ3 | purified USP30, Ub-rhodamine cleavage fluorescence | inhibition, % at 25 µM | 47,000 tested, 5.3% active
USP28 block = inhibitors of human USP28 deubiquitinase; inhibition, % at 25 µM; 47,000 tested, 3% active; purified USP28, Ub-rhodamine cleavage fluorescence, 30 min; AID 1645857
* = called active by the depositor. Sampled rows, rich in hits. Any-hit rate of the full collection: about 11%. Cut-off read from the data, not from the text of the source: active = inhibition above about 30%; inactive = the rest.

For COc1ccc2cc1Oc1cc(ccc1OC)C(O)C13SSC4(C(=O)N1C)C(O)C1=COC=CC(OC2=O)C1N4C3=O (stereo not drawn) the results were USP17 block -32.5, USP30 inh 73.1* and USP28 block -9.9.
For Cc1ccc(-c2ncc(NC(=O)COc3ccc(F)cc3)cn2)cc1 the results were USP17 block 4.4, USP30 inh 12.1 and USP28 block 10.6.
Screening Cc1ccccc1NC(=O)CSc1nnc2c3c(c(C#N)c(Nc4ccccc4)n12)CC(C)(C)OC3 returned USP17 block 13.1, USP30 inh -21.3 and USP28 block 7.6.
CC(C)CCNC(=O)CSc1nc(-c2cccc(Cl)c2)nc2cc(=O)[nH]n12 was read as USP17 block 41.6*, USP30 inh 24.9 and USP28 block 17.8.
Screening CCOc1c(OC)cccc1C1CN2C(=O)CN(Cc3ccco3)C(=O)[C@]2(C)c2[nH]c3ccccc3c21 (stereo partly drawn) returned USP17 block -17.1, USP30 inh -80.7 and USP28 block -39.1.
For O=C(COC(=O)c1ccccc1OCc1ccccc1)Nc1ccc(Cl)cc1 the results were USP17 block 21.0, USP30 inh 34.4* and USP28 block 36.2*.
`Cc1cc(=O)oc2c(C)c(OCC(=O)NCc3ccccn3)ccc12` gave USP17 block -2.9, USP30 inh 3.0 and USP28 block -6.7.
For CN1[C@@H](CCC(=O)NCc2ccccc2)CNC(=O)[C@@H]2[C@H]1CCN2Cc1ccccn1 the results were USP17 block -87.0, USP30 inh -162.7 and USP28 block -23.5.
For CCNc1cc(N2CCCC(CCC(=O)N3CCN(C)CC3)C2)ncn1 (stereo not drawn) the results were USP17 block -7.5, USP30 inh -2.3 and USP28 block 0.0.
Screening O=C(c1cc(-c2ccccc2)n[nH]1)N1CCN(C(=O)c2ccco2)CC1 returned USP17 block 9.9, USP30 inh 22.5 and USP28 block 6.3.
`Clc1cccc(-c2noc3ncnc(NCc4ccco4)c23)c1` gave USP17 block 17.9, USP30 inh 36.5* and USP28 block 24.3.
For O=C(COc1ccc2c3c(c(=O)oc2c1)CCC3)NCCc1ccccn1 the results were USP17 block 1.5, USP30 inh 9.3 and USP28 block 12.2.
CCCCOc1ccc(-c2nnn(C(CC)C(=O)OCC)n2)cc1 (stereo not drawn) was read as USP17 block 7.4, USP30 inh -0.4 and USP28 block 1.2.
Screening COc1cccc(OC)c1C(=O)Nc1cccc(N2CCCCC2=O)c1 returned USP17 block -0.8, USP30 inh -6.3 and USP28 block -2.1.
For Cc1cc(O)cc2oc3cc(O)cc(O)c3c(=O)c12 the results were USP17 block -52.8, USP30 inh -8.2 and USP28 block 12.9.
For CCn1c(=O)c(N2CCC(C(=O)NC(C)c3ccccc3)CC2)nc2cccnc21 (stereo not drawn) the results were USP17 block -6.5, USP30 inh 0.7 and USP28 block -2.3.
For CCOc1ccc(NC(=O)COC(=O)c2n[nH]c3ccccc23)cc1 the results were USP17 block -14.0, USP30 inh 16.1 and USP28 block 3.1.
For Cc1ccc2c(=O)c3c([nH]c2c1C)CCN(CC(=O)NCc1ccc2c(c1)OCO2)C3 the results were USP17 block 52.1*, USP30 inh -10.6 and USP28 block -3.5.
`COc1cc(C(=O)Nc2cccc(CCc3nc4ccc(C)cc4[nH]3)c2)cc(OC)c1OC` gave USP17 block -22.2, USP30 inh -20.0 and USP28 block -12.3.
CC1CCN(c2cc(-n3cnc(C(=O)N4CCCC(C)C4)c3)ncn2)CC1 (stereo not drawn) was read as USP17 block 0.8, USP30 inh -0.3 and USP28 block 62.3*.
Screening Cc1cc(=O)n(CC(=O)Nc2ccccc2)c(Nc2ccc(C)c(C)c2)n1 returned USP17 block 0.7, USP30 inh 8.2 and USP28 block -6.7.
For NC(=O)c1cc2cc(F)ccc2nc1C1CCN(C(=O)CCN2CCOCC2)CC1 the results were USP17 block -1.5, USP30 inh -0.5 and USP28 block -8.4.
COc1ccc(C2CC(=O)N(c3ccc(F)cc3F)C(=O)C2)cc1OC was read as USP17 block -7.2, USP30 inh 2.8 and USP28 block -2.4.
Screening COc1ccccc1NC(=O)N1CCc2nc(N3CCCCC3)ncc2C1 returned USP17 block -18.4, USP30 inh -51.3 and USP28 block -22.8.
For CCN1C(=O)[C@H]2CN(Cc3cccnc3)C[C@H]2C12CCN(C(=O)c1cccnc1)CC2 the results were USP17 block 4.0, USP30 inh 22.2 and USP28 block 5.5.
For CCc1ccccc1NC(=O)Cn1c(SCc2ccc(F)cc2)nc2cccnc21 the results were USP17 block 86.3*, USP30 inh 57.0* and USP28 block 42.8*.
For O=C(Nc1cccc(-c2nc3cnccc3o2)c1)c1ccc(Br)o1 the results were USP17 block 24.9, USP30 inh 30.6* and USP28 block 3.1.
N#Cc1ccccc1CN1C(=O)c2ccccc2S1(=O)=O was read as USP17 block -46.0, USP30 inh -289.9 and USP28 block -24.3.
`Cc1ccc(NC(=O)CC2C(=O)N(Cc3cccnc3)c3nc4ccccc4n32)c(C)c1` (stereo not drawn) gave USP17 block 39.2*, USP30 inh 0.4 and USP28 block -10.4.
Screening Nc1ccccc1SCc1noc(-c2cccs2)n1 returned USP17 block -7.8, USP30 inh -11.1 and USP28 block 72.6*.
`COc1ccc(Cn2c(CO)cnc2SCC(=O)Nc2cc(C)ccc2C)cc1` gave USP17 block -10.6, USP30 inh -6.9 and USP28 block -2.0.
Screening Cc1ccc(C(=O)c2cn(CC(=O)Nc3ccc4c(c3)OCO4)c3ccccc3c2=O)cc1 returned USP17 block 84.9*, USP30 inh 79.5* and USP28 block 13.0.
Screening CC(=O)Nc1ccc(NC(=O)c2ccc3c(c2)CC(c2ccccc2)OC3=O)cc1 (stereo not drawn) returned USP17 block 21.0, USP30 inh 22.4 and USP28 block -0.4.
For O=C(Nc1ccc(F)cc1)c1cn(-c2ccccc2)nc1-c1cc2ccccc2oc1=O the results were USP17 block 9.4, USP30 inh 7.4 and USP28 block 1.7.
O=C(COC(=O)C1CCCN1C(=O)C12CC3CC(CC(C3)C1)C2)c1ccc(Cl)cc1 (stereo not drawn) was read as USP17 block 7.7, USP30 inh 51.2* and USP28 block 7.4.
Screening O=C(Cn1c(=O)c2ccccc2n(CC(=O)Nc2ccc(Br)cc2)c1=O)NCc1ccco1 returned USP17 block 31.1*, USP30 inh 21.1 and USP28 block 15.2.
Screening Cc1nn(-c2ccc(F)cc2)c(C)c1S(=O)(=O)N1CCC2(CC1)OCCO2 returned USP17 block 3.3, USP30 inh 10.5 and USP28 block 4.4.
Screening COc1ccc(CNC(=O)c2cc(OC)c(OC)cc2-n2cccc2)cc1OC returned USP17 block -6.0, USP30 inh -25.6 and USP28 block -10.4.
`CNc1nc2c(c(=O)n1Cc1ccccc1)CN(S(=O)(=O)c1c(C)noc1C)CC2` gave USP17 block 4.7, USP30 inh 21.1 and USP28 block 7.2.
For CC(C(=O)Nc1ccc([N+](=O)[O-])cc1Cl)N(C)Cc1ccc(Cl)c(Cl)c1 (stereo not drawn) the results were USP17 block 1.8, USP30 inh 11.3 and USP28 block 4.8.
Screening CCOC(=O)c1cnc(Nc2ccc(F)c(Cl)c2)c2ccccc12 returned USP17 block 44.2*, USP30 inh 17.9 and USP28 block 7.5.
For COc1ccc(Cn2c(C(=O)O)c(CNCCC3=CCCCC3)c3ccccc32)cc1 the results were USP17 block 5.2, USP30 inh -6.0 and USP28 block 11.9.

Screening data from PubChem BioAssay.
